Data reported in the supplement of paper PMC7156485.
Several values for one entry are separate records, joined by “and”; a condition that tells them apart may be missing. Identical values can stand only once.

Tests used:
Settings in all cases: concentration: 10 µM; 24 h
HCC1569 [1] = assay: cell number relative to DMSO (% of DMSO); higher = more cells (less growth inhibition / toxicity)
In short: (§1)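 For HCC1569 and TDF cells, compounds at 10 µM were applied for 24 h at 37 °C in triplicate in 384-well plates. Cells were fixed in 3.7% formaldehyde, stained for H1.0 and with DAPI, and imaged at ×10 over six fields per well. The endpoint, H1.0 nuclear intensity or cell number, is shown as percent of the plate control using the median of replicates. Positional effects were smoothed for HCC1569 only.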

TDF [2] = assay: as above
In short: as §1

TDF [3] = assay: H1.0 immunofluorescence intensity relative to DMSO (% of DMSO); higher = stronger H1.0 induction, active = 120 or more
In short: as §1

HCC1569 [4] = assay: H1.0 immunofluorescence intensity relative to DMSO (% of DMSO); higher = stronger H1.0 induction, active = 140 or more
In short: as §1
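Throughout, for H1.0 immunofluorescence intensity relative to DMSO: TDF is a line of transformed human dermal fibroblasts of mesenchymal origin.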
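Throughout, for cell number relative to DMSO: TDF denotes transformed human dermal fibroblasts of mesenchymal origin.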

Compound	cell number (HCC1569 [1])	cell number (TDF [2])	H1.0 immunofluorescence intensity (TDF [3])	H1.0 immunofluorescence intensity (HCC1569 [4])
Nc1nc2ccc(Cl)cc2c2nc(-c3ccco3)nn12	99.2	102	96 (inactive)	118 (inactive)
CCCCC1=NC2(CCCC2)C(=O)N1Cc1ccc(-c2ccccc2-c2nn[nH]n2)cc1	101	99.3	101 (inactive)	88.4 (inactive)
CCCCCC(O)C=CC1C(O)CC(O)C1CC(=O)CCC(=O)O (stereo not given) [2,3-Dinor-6-keto-prostaglandin F1a]	103	114	88.8 (inactive)	101 (inactive)
COc1ccc2c(c1)c(CC(=O)OCC(=O)O)c(C)n2C(=O)c1ccc(Cl)cc1 [Acemetacin]	96.5	94.4	95.4 (inactive)	104 (inactive)
CC(=O)OC12COC1CC(O)C1(C)C(=O)C(O)C3=C(C)C(OC(=O)C(O)C(NC(=O)OC(C)(C)C)c4ccccc4)CC(O)(C(OC(=O)c4ccccc4)C21)C3(C)C (stereo not given) [Docetaxil]	61.6	13	147 (active)	144 (active)
COC(=O)C=Cc1cc(O)ccc1O [2,5-Dihydroxycinnamic acid methyl ester]	104	103	91.7 (inactive)	93.6 (inactive)
O=C1CN(N=Cc2ccc(-c3ccc([N+](=O)[O-])cc3)o2)C(=O)[N-]1.[Na+] [Dantrolene sodium]	100	97	100 (inactive)	102 (inactive)
CNCC(O)c1cccc(O)c1.Cl (stereo not given) [Phenylephrine hydrochloride]	107	101	97.5 (inactive)	94.3 (inactive)
Cc1cc(F)c(Nc2ncnc3cc(OCc4ccccc4)ccc23)cc1O.Cl	91.6	105	94.5 (inactive)	138 (inactive)
CC=CCC=CCCC(=O)C1OC1C(N)=O (stereo not given) [Cerulenin]	92.6	91.5	97.8 (inactive)	111 (inactive)
Cn1cnc2c(NCc3ccccc3)nc(NCCO)nc21	94.5	107	103 (inactive)	107 (inactive)
Cl.NC(N)=NC(=O)Cc1c(Cl)cccc1Cl [Guanfacine.HCl]	101	82.4	102 (inactive)	107 (inactive)
O=C1NCCc2[nH]c(-c3ccncc3)cc21 [Cdc7/Cdk9 Inhibitor]	58.9	35.3	111 (inactive)	115 (inactive)
NCCCCN=C(N)N.O=S(=O)(O)O [Agmatine sulfate]	106	98.2	88.7 (inactive)	92.4 (inactive)
CCCCCC(=O)C=CC1C(O)CC(=O)C1CC=CCCCC(=O)O (stereo not given) [15-keto-prostaglandin E2]	100	108	89.3 (inactive)	90.9 (inactive)
CC1(C)C=Cc2c(ccc3c2OC[C@@H](c2ccc(O)cc2O)C3)O1	99.4	93.1	101 (inactive)	109 (inactive)
O=C1CC(c2ccccc2)Oc2cc(O)cc(O)c21 (stereo not given) [Pinocembrin]	106	100	99 (inactive)	91.1 (inactive)
CCCCCCCCCCCCCCCCCCOCC(COP(=O)([O-])OCC[N+](C)(C)C)OC (stereo not given) [1-Octadecyl-2-methylglycero-3 PC]	105	100	96.6 (inactive)	101 (inactive)
COc1cc(SC)ccc1C(=O)N1CCC(Cc2ccccc2)CC1 [p38 MAP Kinase Inhibitor VI, JX401]	104	101	96.9 (inactive)	117 (inactive)
CC(C)(O)c1ccccc1CCC(SCC1(CC(=O)O)CC1)c1cccc(C=Cc2ccc3ccc(Cl)cc3n2)c1 (stereo not given) [Montelukast]	101	101	94.7 (inactive)	94.9 (inactive)
COc1cc2c(Nc3ccc(Br)cc3F)ncnc2cc1OCC1CCN(C)CC1 [Vandetanib]	54.4	65.4	108 (inactive)	142 (active)
Cl.c1ccc2c(CC3=NCCN3)cccc2c1 [Naphazoline hydrochloride]	96.1	108	91.2 (inactive)	90.2 (inactive)
N#CCCc1ccc2c(c1)-c1[nH]c3ccc([N+](=O)[O-])cc3c1CC(=O)N2 [Alsterpaullone,                   2-Cyanoethyl]	63.2	32.7	112 (inactive)	113 (inactive)
CCCCCCCCCC(=O)NC(CN1CCOCC1)C(O)c1ccccc1 (racemic)	99.8	93.9	96.7 (inactive)	106 (inactive)
Cc1cc(Cc2cc(C)cc(C(C)(C)C)c2O)c(O)c(C(C)(C)C)c1	99.9 and 104	90.7 and 98.5	96.7 (inactive) and 99.5 (inactive)	90.7 (inactive) and 88.8 (inactive)

Compound	cell number (HCC1569 [1])	cell number (TDF [2])	H1.0 immunofluorescence intensity (TDF [3])	H1.0 immunofluorescence intensity (HCC1569 [4])
COc1cc2c(cc1CC=C(C)C)C(=O)CC(c1ccc(O)cc1)O2 (stereo not given) [Bavachinin A]	103	104	99.5 (inactive)	96.7 (inactive)
CCOc1cc2ncc(C#N)c(Nc3ccc(F)c(Cl)c3)c2cc1NC(=O)/C=C/CN(C)C	43.6	10	177 (active)	84.6 (inactive)
O=C(Oc1cc(S(=O)(=O)c2ccccc2)ccc1[N+](=O)[O-])c1ccc(Cl)cc1 [2-nitro-5-(phenylsulfonyl)phenyl 4-chlorobenzoate]	99.5	87.8	96.7 (inactive)	111 (inactive)
O=C1NC(=O)c2c1c1c3ccccc3[nH]c1n1cncc21 [Isogranulatimide]	87.7	96.4	90 (inactive)	134 (inactive)
CNCCC(Oc1ccccc1C)c1ccccc1 (stereo not given) [Tomoxetine]	101	112	103 (inactive)	102 (inactive)
CC1=NN(c2ccccc2)C(=O)C1	101	111	93.5 (inactive)	97.6 (inactive)
Cl.O=C1NCC2(CCN(CCc3ccccc3)CC2)O1 [Fenspiride hydrochloride]	98.2	105	93.2 (inactive)	91 (inactive)
NC1(C(=O)O)CCc2cc(C(=O)O)ccc21 (stereo not given)	101	113	88.5 (inactive)	84.5 (inactive)
COc1ccc(CN(CCN(C)C)c2ccccn2)cc1.O=C(O)C=CC(=O)O [Mepyramine maleate]	106	94.8	92.3 (inactive)	100 (inactive)
COc1cc2c(cc1OC)CC(=O)N(CCCN(C)C[C@H]1Cc3cc(OC)c(OC)cc31)CC2.Cl	100	102	92.6 (inactive)	97.3 (inactive)
CCCC1=C(c2ccc(O)cc2)N(c2ccc(O)cc2)NC1=C1C=CC(=O)C=C1 [1,3,5-tris(4-hydroxyphenyl)-4-propyl-1H-pyrazole]	98.3	107	92.5 (inactive)	99.1 (inactive)
CCC1(O)CC2CN(CCc3c([nH]c4ccccc34)C(C(=O)OC)(c3cc4c(cc3OC)N(C)C3C(O)(C(=O)OC)C(OC(C)=O)C5(CC)C=CCN6CCC43C65)C2)C1.O=S(=O)(O)O (stereo not given) [Vinblastine sulfate salt]	48.9	16.8	152 (active)	132 (inactive)
COC(=O)c1ccccc1O [Methyl salicylate]	100	104	92.2 (inactive)	113 (inactive)
CC12CCC(=O)C=C1CCC1C2CCC2(C)C1CCC2(O)C(=O)CO (stereo not given) [Cortexolone]	98.2	99.3	90.2 (inactive)	96.2 (inactive)
O=c1[nH]c(=O)n(C2CCCO2)cc1F (stereo not given) [Ftorafur]	104	102	99.6 (inactive)	103 (inactive)
COc1ccc(Cl)cc1C(=O)NCCc1ccc(S(=O)(=O)NC(=O)NC2CCCCC2)cc1 [Glyburide]	107	102	90.2 (inactive)	109 (inactive)
CC(=O)N[C@@H](CS)C(=O)O [N-Acetyl-L-Cysteine]	98.1	115	109 (inactive)	118 (inactive)
COc1ccc(C(=O)NCc2ccc(OCCN(C)C)cc2)cc1OC [Itopride]	101	104	92 (inactive)	118 (inactive)
CC(C)CC(NC(=O)C(Cc1ccccc1)NC(=O)c1cnccn1)B(O)O (stereo not given) [Bortezomib]	34.2	10.2	144 (active)	59.7 (inactive)
OCCN1CCN(CCCN2c3ccccc3Sc3ccc(Cl)cc32)CC1 [Perphenazine]	88	90.8	116 (inactive)	140 (inactive)
N=C(N)N1CCc2ccccc2C1 [Debrisoquin]	103	102	96 (inactive)	96.4 (inactive)
CN(C)CCCC1(c2ccc(F)cc2)OCc2cc(C#N)ccc21 (stereo not given) [Escitalopram]	100	86.1	98 (inactive)	93.5 (inactive)
COc1cc2ncnc(Nc3cccc(Cl)c3)c2cc1OC	83.8	88	99.4 (inactive)	111 (inactive)
COc1cc(Br)c(Nc2nc(-c3c(C)nc4ncccn34)cs2)c(Br)c1	61.1	53.8	108 (inactive)	199 (active)
CCCOc1ccc(C=C2SC(=O)NC2=O)cc1 [PIM1/2 Kinase Inhibitor VI]	106	110	103 (inactive)	98.1 (inactive)
